# Test results taken from the supplement of paper PMC8728848.
# The full list was thinned out, with the strongest signals kept by preference.
# B1: Epa19 (Candida glabrata) (protein)
# chain: MGSSHHHHHHSSGLVPRGSHMASSKDPTRFPIGCSPQVLKTQPGLAVKLYSYGHPVPGCSYITYQYPDFPRSGYKKERKLADITGVNGKIDIDLKPNDPCRVLTGHLPSNYNYPDTLTYTNFTMILYGYFQPKVTGYHTFNLEADDLLFMNLGAGNAFDCCKAESTLDNFGNYQSYSLWGSDYAKANITVFLVSGVYYPIRLFYVNRDNNAVIDFSFTTEFDKEKVHDFTSYFFSASDGEQCPGSV
# Assays:
# Experiment in all cases: glycan array binding signal (z-score within array); higher = stronger binding
# Details in all cases: glycan notation: IUPAC condensed, linker removed
# Fuc(a1-2)Gal = target: Fuc(a1-2)Gal
# Procedure, shortened: (§1)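 The Consortium for Functional Glycomics database supplied 3228 glycan arrays, of which those lacking an available protein sequence were dropped. The binding signal, a within-array Z-score, was averaged across arrays of the same protein sequence and across linkers. Negative scores can be read as non-binding.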
# [1] = target: Fuc(a1-2)Gal(b1-3)GlcNAc(b1-2)Man(a1-3)[Fuc(a1-2)Gal(b1-3)GlcNAc(b1-2)Man(a1-6)]Man(b1-4)GlcNAc(b1-4)GlcNAc
# Procedure, shortened: as §1
# [2] = target: Fuc(a1-2)Gal(b1-3)GlcNAc(b1-3)[Gal(b1-4)GlcNAc(b1-6)]Gal(b1-4)Glc
# Procedure, shortened: as §1
# [3] = target: Fuc(a1-2)Gal(b1-4)Fuc(a1-3)]GlcNAc(b1-2)Man(a1-3)[Fuc(a1-2)Gal(b1-4)[Fuc(a1-3)]GlcNAc(b1-2)Man(a1-6)]Man(b1-4)GlcNAc(b1-4)GlcNAc
# Procedure, shortened: as §1
# Fuc(a1-2)Gal(b1-4)GlcNAc = target: Fuc(a1-2)Gal(b1-4)GlcNAc
# Procedure, shortened: as §1
# Fuc(a1-2)[Gal(a1-3)]Gal = target: Fuc(a1-2)[Gal(a1-3)]Gal
# Procedure, shortened: as §1
# [4] = target: Fuc(a1-2)[Gal(a1-3)]Gal(b1-4)GlcNAc(b1-2)Man
# Procedure, shortened: as §1
# [5] = target: Fuc(a1-2)[GalNAc(a1-3)]Gal(b1-3)GlcNAc(b1-3)GalNAc
# Procedure, shortened: as §1
# [6] = target: Fuc(a1-2)[GalNAc(a1-3)]Gal(b1-4)GlcNAc(b1-6)GalNAc
# Procedure, shortened: as §1
# [7] = target: Fuc(a1-2)[GalNAc(a1-3)]Gal(b1-4)[Fuc(a1-3)]GlcNAc
# Procedure, shortened: as §1
# [8] = target: Fuc(a1-2)[GalNAc(a1-3)]Gal(b1-4)[Fuc(a1-3)]GlcNAc(b1-3)GalNAc
# Procedure, shortened: as §1
# [9] = target: Fuc(a1-3)[Gal(b1-4)]GlcNAc(b1-2)Man
# Procedure, shortened: as §1
# [10] = target: Gal(a1-3)Gal(b1-4)[Fuc(a1-3)]GlcNAc(b1-2)Man(a1-3)[Gal(a1-3)Gal(b1-4)[Fuc(a1-3)]GlcNAc(b1-2)Man(a1-6)]Man(b1-4)GlcNAc(b1-4)GlcNAc
# Procedure, shortened: as §1
# [11] = target: Gal(a1-4)Gal(b1-3)GlcNAc(b1-2)Man(a1-3)[Gal(a1-4)Gal(b1-3)GlcNAc(b1-2)Man(a1-6)]Man(b1-4)GlcNAc(b1-4)GlcNAc
# Procedure, shortened: as §1
# Gal(b1-2)Gal = target: Gal(b1-2)Gal
# Procedure, shortened: as §1
# Gal(b1-3)GalNAc = target: Gal(b1-3)GalNAc
# Procedure, shortened: as §1
# [12] = target: Gal(b1-3)GlcNAc(b1-3)GalNAc
# Procedure, shortened: as §1
# [13] = target: Gal(b1-3)[Neu5Ac(b2-6)]GalNAc
# Procedure, shortened: as §1
# [14] = target: Gal(b1-4)GalNAc(a1-3)[Fuc(a1-2)]Gal(b1-4)GlcNAc
# Procedure, shortened: as §1
# Gal(b1-4)Glc6S = target: Gal(b1-4)Glc6S
# Procedure, shortened: as §1
# [15] = target: Gal(b1-4)GlcNAc(b1-2)Man(a1-6)[GlcNAc(b1-2)Man(a1-3)]Man(b1-4)GlcNAc(b1-4)GlcNAc
# Procedure, shortened: as §1
# [16] = target: Gal(b1-4)GlcNAc(b1-2)[Gal(b1-4)GlcNAc(b1-6)]Man(a1-6)[Gal(b1-4)GlcNAc(b1-2)Man(a1-3)]Man(b1-4)GlcNAc(b1-4)GlcNAc
# Procedure, shortened: as §1
# [17] = target: Gal(b1-4)GlcNAc(b1-3)Gal(b1-4)GlcNAc(b1-2)Man(a1-3)[Gal(b1-4)GlcNAc(b1-3)Gal(b1-4)GlcNAc(b1-2)Man(a1-6)]Man(b1-4)GlcNAc(b1-4)GlcNAc
# Procedure, shortened: as §1
# [18] = target: Gal(b1-4)GlcNAc(b1-3)Gal(b1-4)GlcNAc(b1-2)[Gal(b1-4)GlcNAc(b1-3)Gal(b1-4)GlcNAc(b1-6)]Man(a1-6)[Gal(b1-4)GlcNAc(b1-3)Gal(b1-4)GlcNAc(b1-2)Man(a1-3)]Man(b1-4)GlcNAc(b1-4)GlcNAc
# Procedure, shortened: as §1
# [19] = target: Gal(b1-4)GlcNAc(b1-3)Gal(b1-4)GlcNAc(b1-3)Gal(b1-4)GlcNAc(b1-2)Man(a1-3)[Gal(b1-4)GlcNAc(b1-3)Gal(b1-4)GlcNAc(b1-3)Gal(b1-4)GlcNAc(b1-2)Man(a1-6)]Man(b1-4)GlcNAc(b1-4)[Fuc(a1-6)]GlcNAc
# Procedure, shortened: as §1
# [20] = target: Gal(b1-4)GlcNAc(b1-3)Gal(b1-4)GlcNAc(b1-3)Gal(b1-4)GlcNAc(b1-3)Gal(b1-4)GlcNAc(b1-2)[Gal(b1-4)GlcNAc(b1-3)Gal(b1-4)GlcNAc(b1-3)Gal(b1-4)GlcNAc(b1-3)Gal(b1-4)GlcNAc(b1-6)]Man(a1-6)[Gal(b1-4)GlcNAc(b1-3)Gal(b1-4)GlcNAc(b1-3)Gal(b1-4)GlcNAc(b1-3)Gal(b1-4)GlcNAc(b1-2)Man(a1-3)]Man(b1-4)GlcNAc(b1-4)[Fuc(a1-6)]GlcNAc
# Procedure, shortened: as §1
# [21] = target: Gal(b1-4)GlcNAc(b1-3)Gal(b1-4)GlcNAc(b1-3)[Gal(b1-4)GlcNAc(b1-3)Gal(b1-4)GlcNAc(b1-6)]GalNAc
# Procedure, shortened: as §1
# [22] = target: Gal(b1-4)GlcNAc(b1-6)GalNAc
# Procedure, shortened: as §1
# [23] = target: Gal(b1-4)GlcNAc(b1-6)[Gal(b1-3)]GalNAc
# Procedure, shortened: as §1
# [24] = target: Gal3S(b1-4)[Fuc(a1-3)]GlcNAc6S
# Procedure, shortened: as §1
# Gal6S(b1-4)GlcNAc = target: Gal6S(b1-4)GlcNAc
# Procedure, shortened: as §1
# GalNAc(a1-3)Gal = target: GalNAc(a1-3)Gal
# Procedure, shortened: as §1
binder,measurement,setting,value
B1,glycan array binding signal (z-score),Fuc(a1-2)Gal,-0.231
same,glycan array binding signal (z-score),[1],0.072
same,glycan array binding signal (z-score),[2],-0.333
same,glycan array binding signal (z-score),[3],2.57
same,glycan array binding signal (z-score),Fuc(a1-2)Gal(b1-4)GlcNAc,-0.459
same,glycan array binding signal (z-score),Fuc(a1-2)[Gal(a1-3)]Gal,-0.947
same,glycan array binding signal (z-score),[4],0.045
same,glycan array binding signal (z-score),[5],2.07
same,glycan array binding signal (z-score),[6],0.209
same,glycan array binding signal (z-score),[7],-0.301
same,glycan array binding signal (z-score),[8],1.08
same,glycan array binding signal (z-score),[9],-0.217
same,glycan array binding signal (z-score),[10],2.47
same,glycan array binding signal (z-score),[11],-0.21
same,glycan array binding signal (z-score),Gal(b1-2)Gal,-0.099
same,glycan array binding signal (z-score),Gal(b1-3)GalNAc,-0.306
same,glycan array binding signal (z-score),[12],-0.204
same,glycan array binding signal (z-score),[13],2.39
same,glycan array binding signal (z-score),[14],-0.193
same,glycan array binding signal (z-score),Gal(b1-4)Glc6S,2.4
same,glycan array binding signal (z-score),[15],0.102
same,glycan array binding signal (z-score),[16],-1.26
same,glycan array binding signal (z-score),[17],2.29
same,glycan array binding signal (z-score),[18],0.736
same,glycan array binding signal (z-score),[19],0.256
same,glycan array binding signal (z-score),[20],0.024
same,glycan array binding signal (z-score),[21],1.4
same,glycan array binding signal (z-score),[22],-0.146
same,glycan array binding signal (z-score),[23],0.35
same,glycan array binding signal (z-score),[24],0.49
same,glycan array binding signal (z-score),Gal6S(b1-4)GlcNAc,-0.372
same,glycan array binding signal (z-score),GalNAc(a1-3)Gal,-0.246
